Only some compounds are listed: those with a hit (about 0.97% of all), similar ones and a draw of the others.
Rv3671c inh – inhibitors of M. tuberculosis serine protease Rv3671c | AID 2606 | inhibition, % at 5.96 µM | 320,000 tested, 0.048% active | P9WHR9; in the data active = inhibition above about 38%;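 also: extracellular domain of Rv3671c used as enzyme; 0% = enzyme with DMSO and 100% = no enzyme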
Target sequence (P9WHR9 whole entry, looked up, the tested form may be a part): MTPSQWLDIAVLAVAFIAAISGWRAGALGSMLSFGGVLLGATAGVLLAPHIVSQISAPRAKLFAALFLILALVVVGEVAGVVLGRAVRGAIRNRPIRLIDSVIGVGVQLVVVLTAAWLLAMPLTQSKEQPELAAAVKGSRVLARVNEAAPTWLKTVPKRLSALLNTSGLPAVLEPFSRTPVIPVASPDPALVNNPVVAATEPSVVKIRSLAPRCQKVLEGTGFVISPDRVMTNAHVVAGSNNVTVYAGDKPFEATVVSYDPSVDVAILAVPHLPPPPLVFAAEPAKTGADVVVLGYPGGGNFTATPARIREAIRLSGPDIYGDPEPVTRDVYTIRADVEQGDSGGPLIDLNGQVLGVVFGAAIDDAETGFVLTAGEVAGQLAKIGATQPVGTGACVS
Mtb betalactam – beta-lactam sensitization of Mtb H37Rv. inhibition, % at 25 µM. 330,000 tested, 0.27% active. M. tuberculosis H37Rv growth with meropenem, percent inhibition;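 also: growth measured after seven days incubation then overnight dye step; 0% = bacteria only wells and 100% = bacteria with antibiotic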
MazF activator – activators of E. coli MazEF toxin-antitoxin RNase; P0AE70; FAM/BHQ RNA-DNA oligo cleavage fluorescence, 5 h; activation, % at 20 µM; 350,000 tested, 0.32% active; AID 504720; in the data active = activation above about 50%
Target sequence (P0AE70 whole entry, looked up): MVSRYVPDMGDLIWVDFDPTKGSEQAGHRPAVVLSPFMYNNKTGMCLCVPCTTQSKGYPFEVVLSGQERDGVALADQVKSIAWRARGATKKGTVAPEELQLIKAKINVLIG
Mtb UGM inh – blocks M. tuberculosis UGM enzyme | P9WIQ1 | purified UGM, fluorescence polarization probe displacement | inhibition, % at 10 µM | 320,000 tested, 0.06% active; in the data active = inhibition above about 10%, passing the limit was not always enough; inconclusive = no clear call, values can overlap the other calls
TcdB inh – TcdB glycohydrolase inhibition | P18177 | TcdB glycohydrolase enzymatic assay, plate reader | inhibition, % at 9.99 µM | 350,000 tested, 0.24% active | AID 652162; in the data active = inhibition above about 10%
RecA intein inh – inhibitors of M. tuberculosis RecA intein splicing; cell-free RecA intein splicing, fluorescence; inhibition, % (concentration not given with the values); 290,000 tested, 0.75% active; AID 2221; in the data active = inhibition above about 30%; inconclusive = no clear call, values can overlap the other calls;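 also: 0% = vehicle wells and 100% = reference inhibitor control wells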
GFP chromophore – counter-screen: blocks GFP chromophore formation | cell-free GFP chromophore formation, fluorescence | 2,100 tested, 83% active | EC50, µM | shares compounds with RecA intein inh | AID 434968
* = called active by the depositor; ? = inconclusive; / = no result shown. Unless noted, no rule for the calls is given here.

SMILES | Rv3671c inh | Mtb betalactam | MazF activator | Mtb UGM inh | TcdB inh | RecA intein inh | GFP chromophore
C[C@H](NC(=O)C[C@@H]1C[C@@H]2c3cc(NC(=O)Nc4ccc(C(F)(F)F)cc4)ccc3O[C@@H]2[C@@H](CO)O1)c1ccccc1 | / | / | / | / | 1 | / | /
CCc1ccc(N2C(=O)C(Cl)=C(N3CCCCCC3)C2=O)cc1 | / | 3 | -6 | -4 | 0 | -4 | /
O=S(=O)(c1ccc(C2CCCCC2)cc1)N1CCOCC1 | -14 | -5 | -4 | 0 | / | -1 | /
N#C[C@@H]1[C@@H](c2ccccc2-c2ccccc2F)[C@H](CO)N1C(=O)c1cccc(F)c1 | / | / | / | / | -1 | / | /
O=C(c1cccs1)[C@@H]1[C@@H]2C(=O)N(Cc3ccc4c(c3)OCO4)C(=O)[C@@H]2C2c3ccccc3C=CN21 (some centres not stated) | -22 | 4 | / | 2 | / | 38* | 4.2*
CCC(=O)N(C)C[C@H]1Oc2cc(C3=CCCC3)ccc2S(=O)(=O)N([C@H](C)CO)C[C@@H]1C | / | / | / | / | 1 | / | /
CN(CCC#N)C(=O)Cn1nc(Cc2ccncc2)c2ccccc2c1=O | 2 | 2 | 5 | 1 | 0 | 49* | >38
C[C@@H]1CN([C@@H](C)CO)C(=O)c2cc(C#CCc3ccccc3)cnc2O[C@H]1CN(C)C(=O)C1CCOCC1 | / | / | / | / | -1 | / | /
CC(C)OC(=O)N(C)C[C@@H]1OCc2ccccc2-c2c(n(C)c3ccccc23)C(=O)N([C@H](C)CO)C[C@@H]1C | / | / | / | / | 1 | / | /
C[C@H]1CN([C@@H](C)CO)C(=O)c2cc(NC(=O)Cc3ccccc3)ccc2O[C@@H]1CN(C)C(=O)Nc1ccc(F)cc1 | / | / | / | / | -1 | / | /
CC(C)(C)OC(=O)NCCc1nnc(SCc2ccccc2Cl)o1 | -7 | 1 | -3 | 2 | / | 1 | /
Cc1nn(Cc2ccccc2)c2c1C(c1ccc(Cl)cc1)C(C#N)=C(N)O2 (configuration not stated) | 6 | 3 | 4 | 3 | / | 60* | 16*
C[C@@H]1CN([C@H](C)CO)C(=O)c2cc(N(C)C)ccc2O[C@H]1CN(C)C(=O)NC1CCCCC1 | / | / | / | / | -3 | / | /
COc1ccc(C2=NN(C(=O)/C=C/c3ccccc3)C(c3ccccc3)C2)c(OC(C)=O)c1 (configuration not stated) | 1 | 63 | -3 | 0 | / | 36* | >38
COc1ccc(S(=O)(=O)N2CCC[C@H]2C(=O)N2CCC[C@H]2C(=O)NCc2ccccc2)cc1C | / | / | / | / | 4 | / | /
O=C(c1cc2ccccn2n1)N1CCN(c2cccc(C(F)(F)F)c2)CC1 | -3 | -4 | -14 | 0 | / | -7 | /
CCC(=O)N1[C@@H](CO)[C@@H](c2ccccc2)[C@@H]1CN(C)C(=O)c1ccccc1F | / | / | / | / | -4 | / | /
Nc1cc(N)c(OCC(F)(F)F)cc1OCC(F)(F)F | -56 | -18 | 14 | -3 | / | 92* | 7.6*
CS/C(Nc1cc(Cl)ccc1Cl)=C(/C#N)C(=O)c1ccco1 | -16 | 100 | -1 | -1 | 2 | 65* | 27*
O=C1c2ccccc2-n2c1nc1ccccc1c2=O | -7 | 98 | 3 | -1 | 1 | 71* | 1.3*
CC(Oc1ccc(Cl)cc1Cl)C(=O)NC1=NN(c2ccccc2)C(=O)C1 (configuration not stated) | -8 | -5 | 1 | 1 | / | 15 | /
S=C1Cc2ccccc2N1 | / | / | -28 | / | 1 | 88* | 1.2*
O=C(CCl)Oc1ccc2occ(C(=O)c3cccs3)c2c1 | -10 | -13 | 6 | 2 | / | 32* | 25*
Cc1[nH][nH]c(=O)c1C(c1c(C)[nH][nH]c1=O)c1cn(Cc2ccc(Cl)c(Cl)c2)c2ccccc12 | -157 | 4 | -6 | 1 | -1 | 1 | /
COc1ccccc1-c1cc(C(F)(F)F)nc(S(=O)(=O)CCCC(=O)NCc2ccc(F)cc2)n1 | 4 | 0 | 0 | 3 | 2 | 47* | 7.7*
SMILES | Rv3671c inh | Mtb betalactam | MazF activator | Mtb UGM inh | TcdB inh | RecA intein inh | GFP chromophore
O=C(NC1C(=O)NNC1c1ccccc1)c1ccccc1 (configuration not stated) | -6 | 0 | -7 | -3 | / | 69* | 25*
C[C@@H]1CCCCO[C@H](CN(C)C(=O)c2ccncc2)[C@@H](C)CN([C@H](C)CO)C(=O)c2cc(NS(C)(=O)=O)ccc2O1 | / | / | / | / | 0 | / | /
CC1=NN(c2ccc(C)cc2C)C(=O)C1C(c1cccc(O)c1)C1C(=O)N(c2ccc(C)cc2C)N=C1C (configuration not stated) | -171 | -2 | 2 | 1 | / | 97* | 1.4*
C=CCNC1=C(Cl)C(=O)c2ccccc2C1=O | -47 | ? | 2 | 0 | / | 34* | 19*
CC(C)NC(=O)N(C)C[C@H]1Oc2ccc(NC(=O)CCN3CCOCC3)cc2C(=O)N([C@@H](C)CO)C[C@@H]1C | / | / | / | / | 1 | / | /
CC(C)S(=O)(=O)C1=NSC2=NC(=O)/C(=C\c3ccc(OC(=O)c4ccco4)cc3)C(=N)N21 | 3 | 94 | 2 | -1 | 0 | 34* | >38
Cc1ccc(-c2[nH]nc3c2C(c2ccc(OC(=O)N4CCOCC4)cc2)C(C#N)=C(N)O3)cc1 (configuration not stated) | -19 | -1 | -3 | -1 | -1 | 82* | 11*
CC(NC(=O)/C(C#N)=C/c1ccc(Cl)c([N+](=O)[O-])c1)c1ccccc1 (configuration not stated) | -10 | 81 | 4 | 0 | 1 | 62* | 14*
Cc1ccc(C(=O)NC2(O)C(=O)c3ccccc3C2=O)cc1C | -126 | -2 | -9 | 0 | -1 | 68* | 12*
O=c1[nH]c(/C=C\c2cccnc2)c([N+](=O)[O-])c(=O)[nH]1 | 5 | -2 | -5 | 0 | 0 | 2 | /
O=S(=O)(Cc1ccccc1)NCc1cccnc1 | -1 | ? | 3 | 4 | / | 0 | /
Oc1ccc(O)c2c1C1c3ccccc3C2c2ccccc21 | 8 | -1 | / | 1 | / | 44* | 10*
CC(C)CC1C(C#N)=C(N)Oc2n[nH]c(-c3ccccc3)c21 (configuration not stated) | -7 | 17 | 2 | 3 | / | 82* | 13*
CC(C)CC#Cc1cnc2c(c1)C(=O)N([C@H](C)CO)C[C@H](C)[C@@H](CN(C)S(=O)(=O)c1ccccc1)O2 | / | / | / | / | -1 | / | /
COC(=O)N(C)C[C@H]1OCc2ccccc2-c2c(n(C)c3ccccc23)C(=O)N([C@H](C)CO)C[C@H]1C | / | / | / | / | 0 | / | /
Cn1c(Sc2ccc(Cl)cc2)c(C=O)c2ccccc21 | -9 | 0 | -9 | 1 | / | 19 | /
Nc1c(-c2ccccc2)c(CSc2nc3ccccc3[nH]2)nn1-c1cccc(Cl)c1 | -16 | 94 | 9 | -2 | 0 | 37* | 11*
C[C@H](CO)N1C[C@H](C)[C@H](CN(C)C(=O)c2ccc3c(c2)OCO3)Oc2ncc(C3=CCCCC3)cc2C1=O | / | / | / | / | 1 | / | /
CC(=O)n1c2ccccc2c2ccccc21 | -1 | 3 | 5 | -2 | / | -1 | /
C/C(=N\NC(=O)c1ccc([N+](=O)[O-])cc1)c1cc2ccccc2oc1=O | -2 | 7 | 1 | -1 | / | 87* | /
